Pf growth 96h: inhibits malaria parasite growth, 96 h; Potency, µM (titrated, usually from 28.7 µM), without a hit: at the highest dose activity change, negative = inhibition, actives largely listed as inhibitors; actives 6.9% (n = 320,000); AID 504834; P. falciparum luciferase reporter growth, 96 h; note: % is set by controls: 0 for no effect and ±100 for the full control effect
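Plates of compound plus infected erythrocytes (2% hematocrit, 0.05% parasitemia final) incubate 96 hours, 37 C, 5% CO2. Detection reagent added; reduced luminescence from the parasites' luciferase reporter flags inhibition.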
SARS PLP yeast: SARS-CoV PLP inhibition in yeast; Potency, µM (top dose mostly 32.9 µM), for inactives: at the top dose activity, positive = growth rescue, most hits filed as activators; actives 0.19% (n = 330,000); S. cerevisiae expressing SARS-CoV PLpro, growth rescue; AID 485353; calls by dose curve; note: 0% is about no effect; nearly all actives have a fitted effect of over 55% in size
Sm TGR block: inhibitors of Schistosoma mansoni thioredoxin glutathione reductase | Q962Y6 | purified TGR, DTNB reduction, TNB absorbance 405 nm | Potency, µM (top dose mostly 114 µM), inactives show at the top dose activity change, negative = inhibition, usual class: inhibitors | actives 3% (n = 360,000) | AID 485364; note: % is set by controls: 0 for no effect and ±100 for the full control effect; nearly all actives have a fitted effect of over 60% in size
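First, TGR (20 nM dispensed) and NADPH were mixed with compound. Second, a 15 min room-temperature incubation followed. Third, further NADPH and then DTNB were added to start the reaction. Finally, TNB absorbance was monitored kinetically.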
Pf growth 48h: P. falciparum growth inhibition at 48 hours (one generation); P. falciparum luciferase growth in erythrocytes, 48 h; Potency, µM (titrated, usually from 28.7 µM), for inactives: top-dose activity change, negative = inhibition, usual class: inhibitors; actives 5.9% (n = 310,000); AID 504832; note: % is set by controls: 0 for no effect and ±100 for the full control effect
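Compounds are pin-transferred into medium, infected erythrocytes (2% hematocrit, 0.1% parasitemia final) are added, and plates sit one parasite generation at 37 C in 5% CO2. Detection reagent is then added and luminescence measured.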
* = called active by the depositor; i = inactive; ? = inconclusive; nt = no result given; ! = a repeat was not active; [ ] = remark or other dose. Only some compounds are listed: those with a hit (about 12% of all), similar ones and a draw of the others. Unless noted, calls come from the whole dose curve; as a rule, active = well fitted curve in the direction sought with a large enough effect; inconclusive = small, poorly fitted or top-dose-only effect, or another doubt; inactive = no such curve, though single readings can be large; an effect the other way counts as inactive or inconclusive. Potency is the fitted concentration of half-maximal effect.

SMILES	Pf growth 96h	SARS PLP yeast	Sm TGR block	Pf growth 48h
Cc1ccc(S(=O)(=O)N(C)C)cc1NC(=O)CN1C(=O)NC2(CCCCCCC2)C1=O	?	3.9%	-9.9%	-9.2%
O=C(Nc1ccccc1N1CCOCC1)c1ccc(F)c(S(=O)(=O)N2CCOCC2)c1	2.08µM*	-10.7%	-7.4%	?
Cc1ccc(F)cc1NC(=O)CSc1nnc(CNC(=O)c2ccco2)n1C	-1.1%	-2.8%	?	31.1%
CC(C)/C=C(/C(=O)c1ccc(Cl)cc1Cl)n1cncn1	0.0%	-5.8%	35.5µM*	-17.5%[0.00184 µM]
COc1cccc(C(=O)c2ncc(C(F)(F)F)cc2Cl)c1	?	-1.2%	50.1µM*	-25.7%
Cc1cccc(NC(=O)c2oc3ccccc3c2NC(=O)c2cc(=O)c3ccc(C)cc3o2)c1	nt	nt	7.5%	nt
Cc1ccccc1CN1CCC(n2nccc2NC(=O)c2cccnc2)CC1	9.28µM*	-0.4%	4.6%	?
Cc1cc(OCC(=O)Nc2ccc(-c3nc4cc(Cl)ccc4o3)cc2)cc(C)c1Cl	nt	nt	2.7%	nt
CC12CCC(C(=O)O)(C/C1=N\O)C2(C)C (stereo not drawn)	7.0%	11.2µM*!	5.2%	7.3%
COc1ccc2c(c1)c(=O)c(C(=O)c1ccc(F)cc1)cn2CC(=O)Nc1ccc2c(c1)OCO2	nt	nt	3.7%	nt
O=C(CN1C(=O)C(=O)N(C2CCCC2)C1=O)Nc1ccc(OC(F)F)cc1	64.3%	-4.2%	-2.3%	0.6%
CCc1ccc2occ(CC(=O)Nc3ccc(C)c(C)c3)c2c1	nt	nt	1.7%	nt
COc1ccc(-c2cc(C(=O)N3CCN(c4cccc(C)c4C)CC3)c3ccccc3n2)cc1OC	10.4µM*	0.1%	-2.7%	9.28µM*
O=C(CN1C(=O)NC2(CCc3ccccc32)C1=O)Nc1ccccc1C(F)(F)F (stereo not drawn)	?	-1.9%	-0.5%	-25.9%
O=c1n(Cc2ccc(Cl)cc2)nc2n1-c1ccccc1OC2	nt	nt	3.3%	nt
Cc1cccc2cc(-c3ccccc3)c(-c3ccccc3)c[n+]12	1.31µM*	-8.0%	-4.0%	1.85µM*
O=C(NC1CCCCCC1)c1ccc(CS(=O)(=O)Cc2ccccc2F)o1	-20.0%	1.7%	22.4µM*	-6.9%
COc1ccc(-n2nc3c(c2NC(=O)c2ccc(Br)o2)CS(=O)(=O)C3)cc1	?	18.5%	35.5µM*	-2.6%
Oc1ccc(/C=N/NC(=S)Nc2cccnc2)cc1	169.9%	-1.4%	-28.3%	155.7%
Cc1ccc(-c2ocnc2C(=O)Nc2nc(C)cs2)cc1	-86.0%	-0.1%	-3.5%	112.6%
CCN1C(=O)[C@H]2[C@@H](c3ccc(-c4ccccc4)cc3)N[C@@](Cc3ccccc3)(C(=O)OC)[C@H]2C1=O	?	3.3%	0.0%	10.4µM*
Cc1cc(C)cc(N(CCC#N)C(=O)COC(=O)c2ccc(OCc3c(C)noc3C)cc2)c1	10.4µM*	0.3%	2.7%	?
CC(C)(Oc1ccc(Cl)cc1)C(=O)NC1CCCCC1	-1.6%	0.9%	3.0%	11.7µM*
CCc1nc2ccc(C(=O)NCc3ccc(OC)c(OC)c3)cc2nc1CC	nt	nt	9.4%	nt
CC(C)N(C(=O)CSc1nc2ccccc2n1Cc1ccccc1F)C(C)C	-22.3%	20.0%	-19.5%	10.4µM*
SMILES	Pf growth 96h	SARS PLP yeast	Sm TGR block	Pf growth 48h
Cc1[nH]c(C)c2c(=O)n(Cc3ccc(Cl)cc3)ncc12	?	0.8%	1.2%	11.7µM*
COC(=O)N/N=C/c1ccc([N+](=O)[O-])o1	11.7µM*	4.8%	?	13.1µM*
N#CCCS(=O)(=O)c1nnnn1-c1ccccc1	-11.3%	-32.1%	7.08µM*	?
CCCCN(C(=O)C1CCCC1)c1c(N)n(CC(C)C)c(=O)[nH]c1=O	12.6%	3.6%	31.6µM*	25.8%
Cc1nnc2sc(SCc3ccc(Cl)cc3)nn2c1=O	1.04µM*	9.1%	-22.6%	?
Cc1ccc(-c2nnn(CC(=O)N(c3ccccc3)C(C(=O)NCC3CCCO3)c3ccc(F)cc3)n2)o1 (stereo not drawn)	-21.6%	0.8%	1.7%	11.7%
Cc1c(-c2ccccc2)[n+](=O)c(-c2ccco2)c(C)n1[O-]	5.22µM*	2.6%	-26.2%	2.2%
CC1CCCC(C)N1CCNC(=O)CCc1nnc2n(Cc3ccccc3)c(=O)c3ccccc3n12 (stereo not drawn)	11.7µM*	-1.0%	0.0%	?
Cc1ccc2nc(NC(=O)CN3C(=O)NC4(CCCCC4)C3=O)sc2c1	8.2%	8.0%	-2.8%	-2.3%
O=C1C2C3C=CC(C4CC34)C2C(=O)N1Cc1ccco1 (stereo not drawn)	-1.8%	-0.7%	50.1µM*	-1.8%
COc1ccccc1C(O)(C(=O)NNc1cccc(C)c1)c1ccccc1OC	2.62µM*	-8.0%	-9.7%	20.9%
S=c1[nH]nc(-c2n[nH]c3c2CCC3)n1/N=C/C=C/c1ccco1	0.7%	1.1%	11.2µM*	2.1%
O=C(Nc1ccc2c(c1)oc1ccccc12)c1cccnc1	2.08µM*	-7.2%	2.1%	?
COc1ccc(CNC(=O)[C@H](Cc2ccccc2)NC(=O)C2CCNCC2)cc1	4.1%	17.4%	31.6µM*	16.8%
N/C(=N\OC(=O)COc1ccc(Cl)cc1Br)c1ccncc1	108.3%	-2.9%	?	i
COc1ccc(NC(=O)CN2C(=O)C(C)(C)c3cc(S(=O)(=O)N4CCCCC4)ccc32)cc1Cl	nt	nt	4.4%	nt
COCc1cc(C)nc(N2CCCCC2)c1C#N	-3.9%	-9.2%	-5.0%	-2.8%
COc1ccc(N2C(=O)CC(N3CCN(c4ccccc4OC)CC3)C2=O)cc1 (stereo not drawn)	?	-7.6%	?	-1.2%
O=C(ONC1=NCCCCC1)c1ccc(Cl)cc1	nt	-28.9%	-1.9%	?
CCC(C)n1c(SCC(=O)/C(C#N)=C(\C)N)nc2ccccc2c1=O (stereo not drawn)	9.28µM*	-6.3%	6.2%	-22.9%
C#CCOCCOCCOCCNc1nc(N2CCN(C(=O)[C@H](Cc3cc4ccccc4[nH]3)n3cc([C@@H](N)C(C)CC)nn3)CC2)nc(N2CCN(C(=O)[C@H](Cc3cc4ccccc4[nH]3)n3cc([C@@H](N)CC(C)C)nn3)CC2)n1 (stereo partly drawn)	?	-2.3%	-18.9%	11.7µM*
Cc1cc(=O)oc2cc(OC(C)C(=O)Nc3ccc(N4CCCCC4)cc3)ccc12 (stereo not drawn)	7.8%	-0.7%	-32.7%	?
Cc1cc(C)cc(NC(=O)COc2cccc3c(=O)n(C)ccc23)c1	nt	nt	7.9%	nt
CC1CCN(c2nc(-c3ccncc3)nc3ccccc23)CC1	4.65µM*	-31.3%	-20.0%	4.15µM*
COCC(=O)NCCSc1c(C)[nH]c2ccccc12	-0.5%	2.5%	-4.3%	28.4%
CN(C)S(=O)(=O)c1cccc(C(=O)NCCOC(=O)c2cc(F)c(F)cc2Cl)c1	11.0%	-4.0%	2.9%	8.3%
Fc1ccc(Sc2ccccc2CNC2=NCCN2)cc1	2.08µM*	-51.1%	-5.9%	5.86µM*
COc1ccc(/C=N/NC(=O)c2ccccc2)cc1CN1CCN(c2ccc(F)cc2)CC1	12.3%	2.4%	-26.6%	3.2%

Bioassay records as filed in PubChem.
